Data reported in PubChem BioAssay (Tox21).
Inconclusive results are not listed. Calls of active or inactive are those of the source. Unless noted, the call rests on the fitted dose curve; in most records, active means well fitted curve in the direction sought with a large enough effect in the repeat runs; inconclusive means weak or mixed curves; inactive means no such curve, though single readings can be large; an effect the other way counts as inactive or inconclusive.

How the values were obtained:
[1] = molecular target: Aryl hydrocarbon receptor (Homo sapiens) (UniProt P35869); assay: qHTS assay to identify small molecule that activate the aryl hydrocarbon receptor (AhR) signaling pathway (AID 743085);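 further: HG2L7.5c1 human HepG2 liver cells with stably integrated DRE-driven firefly reporter; series mostly up to about 70 µM; nearly all actives have a fitted effect of over 15% in size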
Chain of Aryl hydrocarbon receptor (Homo sapiens) (P35869 whole entry, looked up): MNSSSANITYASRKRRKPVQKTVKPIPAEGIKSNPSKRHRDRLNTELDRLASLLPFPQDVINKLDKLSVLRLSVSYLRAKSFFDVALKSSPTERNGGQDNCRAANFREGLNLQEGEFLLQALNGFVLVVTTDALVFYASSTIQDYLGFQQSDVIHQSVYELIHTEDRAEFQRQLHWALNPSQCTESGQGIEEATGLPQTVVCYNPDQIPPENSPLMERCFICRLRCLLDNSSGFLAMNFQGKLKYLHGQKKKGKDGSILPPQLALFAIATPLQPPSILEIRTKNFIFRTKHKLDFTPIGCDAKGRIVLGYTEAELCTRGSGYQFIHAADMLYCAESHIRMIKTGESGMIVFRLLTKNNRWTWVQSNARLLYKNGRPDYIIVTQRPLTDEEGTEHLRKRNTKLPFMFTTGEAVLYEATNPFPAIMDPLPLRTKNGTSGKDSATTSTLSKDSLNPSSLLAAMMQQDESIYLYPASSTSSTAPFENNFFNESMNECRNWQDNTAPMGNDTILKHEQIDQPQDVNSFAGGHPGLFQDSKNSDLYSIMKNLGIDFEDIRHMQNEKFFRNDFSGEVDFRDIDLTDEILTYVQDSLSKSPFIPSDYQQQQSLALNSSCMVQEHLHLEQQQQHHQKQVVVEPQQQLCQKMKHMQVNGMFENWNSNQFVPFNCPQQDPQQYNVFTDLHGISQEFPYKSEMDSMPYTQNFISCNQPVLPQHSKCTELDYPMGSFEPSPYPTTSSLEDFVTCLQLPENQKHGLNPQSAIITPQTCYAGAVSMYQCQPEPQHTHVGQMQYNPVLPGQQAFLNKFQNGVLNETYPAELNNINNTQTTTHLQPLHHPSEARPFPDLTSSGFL
Outline: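 24 h compound exposure, 37C, HepG2-derived HG2L7.5c1 cells with DRE-responsive luciferase. Readouts: fluorescence viability, then luminescence at room temperature after 30 min.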

[2] = qHTS assay to identify small molecule that activate the aryl hydrocarbon receptor (AhR) signaling pathway - cell viability counter screen (AID 743086);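 further: HepG2 liver cells carrying the AhR DRE luciferase reporter; series mostly up to about 70 µM; nearly all actives have a fitted effect of over 45% in size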
Outline: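 HepG2-AhR-luc (HG2L7.5c1) cells, 4000/well, were preincubated 5 h at 37C, exposed to compound in qHTS format for 24 hr at 37C, then given CellTiter-Fluor for 30 min; viability was read as fluorescence in the reporter wells.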

[3] = molecular target: Peroxisome proliferator-activated receptor gamma (Homo sapiens) (UniProt P37231); assay: qHTS assay to identify small molecule agonists of the peroxisome proliferator-activated receptor gamma (PPARg) signaling pathway (AID 743094; active means well fitted activation curve with a large enough effect in the signal ratio in the repeat runs, not every such curve was filed as active; the % refers to the signal ratio)
Chain of Peroxisome proliferator-activated receptor gamma (Homo sapiens) (P37231 whole entry, looked up): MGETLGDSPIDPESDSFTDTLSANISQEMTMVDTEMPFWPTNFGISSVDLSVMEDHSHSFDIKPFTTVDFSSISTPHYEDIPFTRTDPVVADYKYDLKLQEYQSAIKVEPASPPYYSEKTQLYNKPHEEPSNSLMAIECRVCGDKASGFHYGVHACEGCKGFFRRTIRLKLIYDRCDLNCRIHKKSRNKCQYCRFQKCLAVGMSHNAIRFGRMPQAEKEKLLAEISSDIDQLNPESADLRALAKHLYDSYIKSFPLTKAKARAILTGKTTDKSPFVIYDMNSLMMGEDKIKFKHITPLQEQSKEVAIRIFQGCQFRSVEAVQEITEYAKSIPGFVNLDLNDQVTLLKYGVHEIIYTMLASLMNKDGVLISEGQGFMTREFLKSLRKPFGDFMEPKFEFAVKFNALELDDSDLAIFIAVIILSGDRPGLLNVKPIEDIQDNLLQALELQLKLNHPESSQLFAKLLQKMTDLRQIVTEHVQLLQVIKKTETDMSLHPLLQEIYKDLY
Outline: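 GeneBLAzer PPARg UAS-bla HEK293H cells were plated, rested 5 h, then exposed to compounds for 17 h at 37C. Beta-lactamase activity was read by LiveBLAzer B/G FRET substrate fluorescence after 1 h at room temperature.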

[4] = qHTS assay to identify small molecule antagonists of the peroxisome proliferator-activated receptor gamma (PPARg) signaling pathway - cell viability counter screen (AID 743194); further: nearly all actives have a fitted effect of over 55% in size; further: potency means the concentration at half of the fitted maximal effect
Outline: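 PPARg-UAS-bla HEK293H cells were plated, rested 5 h at 37 C, then treated with compounds plus rosiglitazone (50 nM final) for 17 h at 37 C; viability was then read by CellTiter-Glo luminescence after 30 min at room temperature.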

[5] = qHTS assay for small molecule agonists of the antioxidant response element (ARE) signaling pathway (AID 743202; active means well fitted activation curve with a large enough effect in the signal ratio in the repeat runs, not every such curve was filed as active; the % refers to the signal ratio; further: potency means the concentration at half of the fitted maximal effect)
Outline: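 Compounds delivered in DMSO to ARE-bla HepG2 cells (2,000 cells/well, pre-incubated 5 h) and left 16 h at 37 C. LiveBLAzer B/G FRET substrate then added for 2 h at RT before fluorescence reading.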

[6] = qHTS assay for small molecule agonists of the antioxidant response element (ARE) signaling pathway - cell viability counter screen (AID 743203; calls by dose curve; further: nearly all actives have a fitted effect of over 55% in size)
Outline: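 ARE-bla HepG2 cells were plated, rested 5 h at 37C/5% CO2, then exposed to compounds in DMSO for 16 h. Viability was read as CellTiter-Glo luminescence after 30 min at room temperature, in the same wells as the ARE screen.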

[7] = qHTS assay for small molecule activators of the heat shock response signaling pathway - cell viability counter screen (AID 743209); further: nearly all actives have a fitted effect of over 50% in size; further: potency means the concentration at half of the fitted maximal effect
Outline: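 HSE-bla HeLa cells plated overnight, then exposed to Tox21 compounds (23 nL in DMSO) for 5 h at 37 C. After the bla reporter read, CellTiter-Glo was added in the same wells and luminescence read after 30 min at room temperature.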

[8] = qHTS assay for small molecule activators of the heat shock response signaling pathway (AID 743210; active means well fitted activation curve with a large enough effect in the signal ratio in the repeat runs, with a control signal flat, not every such curve was filed as active; the % refers to the signal ratio;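 further: HeLa cells with beta-lactamase reporter driven by heat shock elements; series mostly up to about 63 µM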)
Outline: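 Reporter gene assay: HeLa cells stably bearing an HSE-bla construct, compound treatment 5 h at 37 C, LiveBLAzer substrate 2.5 h at RT, fluorescence intensity.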

[9] = qHTS assay to identify small molecule agonists of the peroxisome proliferator-activated receptor delta (PPARd) signaling pathway - cell viability counter screen (AID 743211); further: nearly all actives have a fitted effect of over 55% in size
Outline: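 Luminescent ATP viability assay (CellTiter-Glo, 30 min RT) in UAS-bla HEK293H cells carrying the PPAR delta reporter construct, 3000 cells/well, after a 17 h compound treatment at 37 C.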

[10] = molecular target: Peroxisome proliferator-activated receptor delta (Homo sapiens) (UniProt Q03181); assay: qHTS assay to identify small molecule agonists of the peroxisome proliferator-activated receptor delta (PPARd) signaling pathway (AID 743212; calls by dose curve)
Chain of Peroxisome proliferator-activated receptor delta (Homo sapiens) (Q03181 whole entry, looked up): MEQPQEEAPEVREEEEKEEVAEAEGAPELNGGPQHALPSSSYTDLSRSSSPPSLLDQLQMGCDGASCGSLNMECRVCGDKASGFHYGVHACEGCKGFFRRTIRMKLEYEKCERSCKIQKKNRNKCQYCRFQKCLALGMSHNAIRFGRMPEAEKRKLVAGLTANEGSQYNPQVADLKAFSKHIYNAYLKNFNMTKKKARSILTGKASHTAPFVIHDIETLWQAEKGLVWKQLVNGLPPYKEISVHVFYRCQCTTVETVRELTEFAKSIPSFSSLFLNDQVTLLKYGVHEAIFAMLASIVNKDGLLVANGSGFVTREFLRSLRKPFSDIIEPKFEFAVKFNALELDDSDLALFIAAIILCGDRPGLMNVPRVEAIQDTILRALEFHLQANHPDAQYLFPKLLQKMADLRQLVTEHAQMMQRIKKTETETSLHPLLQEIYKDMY
Outline: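 A PPARd-bla HEK293H line with beta-lactamase under an Upstream Activator Sequence is treated with compounds at 37 C. Substrate loading for 2 h at room temperature precedes the fluorescence measurement.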

[11] = qHTS assay to identify small molecule antagonists of the peroxisome proliferator-activated receptor delta (PPARd) signaling pathway - cell viability counter screen (AID 743213); further: nearly all actives have a fitted effect of over 50% in size; further: potency means the concentration at half of the fitted maximal effect
Outline: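 PPARd-bla HEK293H cells were treated with compounds plus agonist L165041 (300 nM final) for 17 h at 37 C. Viability was then read in the same wells by CellTiter-Glo luminescence after 30 min at room temperature.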

[12] = molecular target: Peroxisome proliferator-activated receptor delta (Homo sapiens) (UniProt Q03181); assay: qHTS assay to identify small molecule antagonists of the peroxisome proliferator-activated receptor delta (PPARd) signaling pathway (AID 743215; active means well fitted inhibition curve with a large enough effect in the signal ratio in the repeat runs, not every such curve was filed as active; the % refers to the signal ratio;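 further: cells stimulated with agonist L165041 at 300 nM final during compound exposure; series mostly up to about 62 µM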)
Outline: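 PPARd-bla HEK293H cells (UAS-bla reporter) preincubated 5 h, then given compound plus 300 nM final L165041 agonist for 17 h at 37 C. Beta-lactamase activity read by LiveBLAzer B/G FRET substrate fluorescence after 2 h at room temperature.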

[13] = molecular target: Bile acid receptor (Homo sapiens) (UniProt Q96RI1); assay: qHTS assay to identify small molecule antagonists of the farnesoid-X-receptor (FXR) signaling pathway (AID 743217; active means well fitted inhibition curve with a large enough effect in the signal ratio in the repeat runs, not every such curve was filed as active; the % refers to the signal ratio)
Chain of Bile acid receptor (Homo sapiens) (Q96RI1 whole entry, looked up): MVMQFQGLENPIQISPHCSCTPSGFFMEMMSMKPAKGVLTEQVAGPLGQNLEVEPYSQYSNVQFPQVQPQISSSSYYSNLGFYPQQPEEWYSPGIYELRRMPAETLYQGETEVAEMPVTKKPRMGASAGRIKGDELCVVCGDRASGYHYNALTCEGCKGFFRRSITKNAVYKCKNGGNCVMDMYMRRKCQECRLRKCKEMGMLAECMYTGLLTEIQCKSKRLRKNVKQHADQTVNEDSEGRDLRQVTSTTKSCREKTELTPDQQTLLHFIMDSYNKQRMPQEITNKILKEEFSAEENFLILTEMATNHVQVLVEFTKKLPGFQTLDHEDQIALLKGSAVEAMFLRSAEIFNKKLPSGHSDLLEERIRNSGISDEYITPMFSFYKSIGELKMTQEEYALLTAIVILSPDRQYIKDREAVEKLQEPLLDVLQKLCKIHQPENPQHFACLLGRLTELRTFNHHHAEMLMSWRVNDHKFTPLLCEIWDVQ
Outline: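 FXR-UAS-bla HEK 293T cells (beta-lactamase reporter) given compound plus chenodeoxycholic acid (50 uM final), 16 h at 37C. LiveBLAzer B/G FRET substrate added for 2 h at room temperature; fluorescence read.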

[14] = qHTS assay to identify small molecule agonists of the farnesoid-X-receptor (FXR) signaling pathway - cell viability counter screen (AID 743218); further: nearly all actives have a fitted effect of over 45% in size; further: potency means the concentration at half of the fitted maximal effect
Outline: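 FXR-UAS-bla HEK 293T cells exposed to compounds for 16 h at 37C. Cytotoxicity read in the same wells by CellTiter-Glo luminescence after 30 min at room temperature, following the beta-lactamase FRET read.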

[15] = molecular target: Bile acid receptor (Homo sapiens) (UniProt Q96RI1); assay: qHTS assay to identify small molecule agonists of the farnesoid-X-receptor (FXR) signaling pathway (AID 743220; active means well fitted activation curve with a large enough effect in the signal ratio in the repeat runs, not every such curve was filed as active; the % refers to the signal ratio)
Outline: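 Beta-lactamase reporter under UAS control in GeneBLAzer FXR HEK 293T cells (5000/well) measured with LiveBLAzer FRET substrate after 2 h at room temperature. Compound exposure lasted 16 h at 37C.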

[16] = qHTS assay to identify small molecule antagonists of the farnesoid-X-receptor (FXR) signaling pathway - cell viability counter screen (AID 743221; active means well fitted cell-killing curve with a large enough effect in the repeat runs, not every such curve was filed as active; further: nearly all actives have a fitted effect of over 50% in size; further: potency means the concentration at half of the fitted maximal effect)
Outline: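 In GeneBLAzer FXR-UAS-bla HEK 293T cells stimulated with 50 uM chenodeoxycholic acid (final), compounds acted for 16 h at 37 C. Viability was assessed afterwards by CellTiter-Glo luminescence.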

[17] = molecular target: Vitamin D3 receptor (Homo sapiens) (UniProt P11473); assay: qHTS assay to identify small molecule agonists of the vitamin D receptor (VDR) signaling pathway (AID 743222; calls by dose curve)
Chain of Vitamin D3 receptor (Homo sapiens) (P11473 whole entry, looked up): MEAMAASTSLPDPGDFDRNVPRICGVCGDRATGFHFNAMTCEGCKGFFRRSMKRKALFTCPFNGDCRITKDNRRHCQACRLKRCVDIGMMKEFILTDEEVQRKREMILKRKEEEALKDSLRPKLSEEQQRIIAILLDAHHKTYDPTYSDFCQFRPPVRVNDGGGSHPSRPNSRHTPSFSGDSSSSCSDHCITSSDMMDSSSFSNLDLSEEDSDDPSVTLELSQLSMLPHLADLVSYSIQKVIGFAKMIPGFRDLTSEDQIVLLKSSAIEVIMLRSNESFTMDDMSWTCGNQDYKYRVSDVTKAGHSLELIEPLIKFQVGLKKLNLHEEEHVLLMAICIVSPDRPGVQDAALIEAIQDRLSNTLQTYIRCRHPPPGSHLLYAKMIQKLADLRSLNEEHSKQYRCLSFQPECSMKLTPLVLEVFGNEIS
Outline: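 VDR-bla cells plated 4 h at 37 C, then exposed to compounds for 16 h at 37 C. Beta-lactamase reporter activity measured by fluorescence after 2 h room-temperature loading with LiveBLAzer B/G FRET substrate.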

[18] = molecular target: Vitamin D3 receptor (Homo sapiens) (UniProt P11473); assay: qHTS assay to identify small molecule antagonists of the vitamin D receptor (VDR) signaling pathway (AID 743223; active means well fitted inhibition curve with a large enough effect in the signal ratio in the repeat runs, not every such curve was filed as active; the % refers to the signal ratio)
Outline: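 Agonist 1alpha,25-dihydroxyvitamin D3 (3 nM in well) was added with each compound to VDR-bla cells preincubated 4 h. Cells stood 16 h at 37C, then FRET substrate 2 h at room temperature; fluorescence intensity recorded.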

[19] = qHTS assay to identify small molecule agonists of the vitamin D receptor (VDR) signaling pathway - cell viability counter screen (AID 743224); further: series mostly up to about 63 µM; nearly all actives have a fitted effect of over 50% in size
Outline: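 VDR-bla cells, 4 h after plating, exposed to compounds for 16 h at 37C; viability then read in the same wells as CellTiter-Glo luminescence after 30 min at room temperature, following the bla FRET read.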

[20] = molecular target: Peroxisome proliferator-activated receptor gamma (Homo sapiens) (UniProt P37231); assay: qHTS assay to identify small molecule antagonists of the peroxisome proliferator-activated receptor gamma (PPARg) signaling pathway (AID 743191; calls by dose curve; further: nearly all actives have a fitted effect of over 30% in size; further: potency means the concentration at half of the fitted maximal effect)
Outline: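 GeneBLAzer PPARg UAS-bla HEK293H cells carrying a UAS-driven beta-lactamase reporter were plated at 3000 cells/well, preincubated 5 h at 37C, then given compound for 17 h at 37C; LiveBLAzer B/G FRET substrate was read after 1 h at room temperature.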

Measured: Potency

CCCCOC(=O)c1ccc(O)cc1
inactive: [1] | [2] | [3] | [4] | [5] | [6] | [7] | [8] | [9] | [10] | [11] | [12] | [13] | [14] | [15] | [16] | [17] | [18] | [19]

O=C1O[C@H]([C@@H](O)CO)C(O)=C1O
inactive: [1] | [2] | [3] | [20] | [4] | [5] | [6] | [7] | [9] | [11] | [14] | [16] | [19]

C=C1CC[C@H](O)C/C1=C\C=C1/CCC[C@]2(C)[C@@H]([C@H](C)CCCC(C)C)CC[C@@H]12
active: [20] 54.4 µM | [4] 61.1 µM | [5] 21.5 µM | [7] 48.5 µM | [11] 43.2 µM | [14] 48.5 µM | [16] 48.5 µM
inactive: [1] | [2] | [15]

CC1(C)S[C@@H]2[C@H](NC(=O)[C@H](N)c3ccccc3)C(=O)N2[C@H]1C(=O)O
inactive: [1] | [2] | [3] | [20] | [4] | [5] | [6] | [7] | [9] | [11] | [14] | [16] | [19]
